Screens from PubChem BioAssay.
Compounds with a hit are over-represented: about 0.71% of the library has one in this group of screens.
IDE cell activ: IDE (human) activation, cell-based | P14735 | HEK cells, FAbeta-B cleavage, fluorescence polarization; 0% vehicle, 100% cell-free pure enzyme wells | activation, % at 5.96 µM | 0.073% of 340,000 active | AID 493087;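 active = activation above the mean of all tested compounds plus 3 SD, set per screening campaign, cut at about 17% in these data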
Target sequence (P14735 whole entry, looked up): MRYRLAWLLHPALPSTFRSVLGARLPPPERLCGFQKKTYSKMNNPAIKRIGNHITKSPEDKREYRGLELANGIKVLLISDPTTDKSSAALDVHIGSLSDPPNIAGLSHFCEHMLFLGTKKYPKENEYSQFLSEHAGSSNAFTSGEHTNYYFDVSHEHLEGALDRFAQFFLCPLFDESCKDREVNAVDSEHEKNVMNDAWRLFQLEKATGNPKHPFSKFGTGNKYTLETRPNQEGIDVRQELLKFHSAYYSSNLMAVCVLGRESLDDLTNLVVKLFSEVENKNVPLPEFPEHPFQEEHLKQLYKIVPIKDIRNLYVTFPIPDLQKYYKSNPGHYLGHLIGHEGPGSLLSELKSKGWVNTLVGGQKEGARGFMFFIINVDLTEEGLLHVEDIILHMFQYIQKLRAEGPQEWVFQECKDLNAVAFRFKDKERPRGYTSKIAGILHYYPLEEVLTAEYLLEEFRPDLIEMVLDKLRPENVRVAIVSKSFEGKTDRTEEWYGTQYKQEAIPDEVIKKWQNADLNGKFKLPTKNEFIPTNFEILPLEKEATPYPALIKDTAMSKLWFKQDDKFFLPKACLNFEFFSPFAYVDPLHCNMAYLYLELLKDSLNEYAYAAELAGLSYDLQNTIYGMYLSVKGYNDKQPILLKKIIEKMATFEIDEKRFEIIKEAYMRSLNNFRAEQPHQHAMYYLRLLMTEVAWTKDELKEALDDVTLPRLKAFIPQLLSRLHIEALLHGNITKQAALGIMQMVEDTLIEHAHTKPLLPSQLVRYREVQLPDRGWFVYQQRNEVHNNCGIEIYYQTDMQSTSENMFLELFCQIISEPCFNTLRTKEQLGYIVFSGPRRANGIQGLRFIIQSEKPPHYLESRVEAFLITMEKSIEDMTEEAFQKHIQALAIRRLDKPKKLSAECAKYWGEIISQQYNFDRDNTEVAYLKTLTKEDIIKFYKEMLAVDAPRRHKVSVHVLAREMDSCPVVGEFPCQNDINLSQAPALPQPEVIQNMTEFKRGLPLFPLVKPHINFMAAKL
IDE inh: inhibitors of human insulin-degrading enzyme in cells | AID 434962 | P14735 | HEK cells, FAbetaB cleavage, fluorescence polarization | inhibition, % at 5.59 µM | 0.41% of 320,000 active;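 active = percent inhibition above the average of all tested compounds plus 3 SD, set per screening campaign, cut at about 16% in these data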;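 note: IDE supplied by intact live HEK cells; FP after avidin binding of uncleaved biotin substrate so inhibition keeps polarization high; 0% = DMSO wells and 100% = 60 µM reference IDE inhibitor Ii1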
RTF Ca sens act: increases calcium sensitivity of human cardiac regulated thin filaments | P19429+P45379 | IANBD-labeled TnC RTF fluorescence at EC20 calcium; 0% EC20 calcium, 100% full calcium | activation, % at 7.2 µM | 0.24% of 340,000 active | AID 493008;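 active = activation above the mean over all tested compounds plus 3 SD, cut at about 30% in these data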;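 note: rise in fluorescence read as greater calcium sensitivity of cardiac thin filaments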
Cardiac RTF inh: cardiac RTF calcium desensitization; P19429+P45379; 0.12% of 340,000 active; inhibition, % at 7.15 µM; AID 493244; IANBD-labeled cardiac RTF, Ca2+ fluorescence;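 active = inhibition above the mean inhibition of all tested compounds plus 3 SD, cut at about 17% in these data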;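 note: assay run at fixed EC70 calcium of 1.6 mM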
IDE inh confirm: cellular human IDE inhibition, confirmation | shares compounds with IDE inh | HEK cells, FAbetaB cleavage, fluorescence polarization | inhibition, % at 5.59 µM | 51% of 1,200 active | AID 435028;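 active = mean inhibition across triplicate wells above the cutoff set by the earlier primary insulin-degrading enzyme screen, cut at about 16% in these data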;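 note: 0% = DMSO wells and 100% = 60 µM reference IDE inhibitor Ii1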
HEK293 tox: HEK cell cytotoxicity, counter-screen for IDE inhibitors. shares compounds with IDE inh. HEK293 cytotoxicity, ATP luminescence. 28% of 1,200 active. inhibition, % at 5.59 µM; in the data active = inhibition above about 22%;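 note: 0% = vehicle wells and 100% = reference cytotoxic drug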
IDE FP artifact: counter-screen for IDE inhibitors: fluorescent artifacts. shares compounds with IDE inh. FP counterscreen for fluorescent artifacts, IDE probe project. IC50, µM. 30 tested, under 10 active. AID 588718; call rule not given here
The depositor's hits bear a star; i = inactive; / = no result shown.

SMILES | IDE cell activ | IDE inh | RTF Ca sens act | Cardiac RTF inh | others
c1ccc2c(c1)CNc1ccccc1-2 | 1 | / | -11 | -1
COCC(C)NS(=O)(=O)c1ccc(C(=O)NCCCn2ccc3ccccc32)cc1 (configuration not stated) | 1 | 3 | -5 | -12
CCOc1ccccc1C1C(C#N)=C(N)Oc2n[nH]c(CC)c21 (configuration not stated) | 3 | -1 | 5 | -13
O=C(CCN1C(=O)/C(=C/c2ccccc2)SC1=S)NNC(=O)c1cccnc1 | -4 | 5 | 35* | -43
O=Cc1ccc(N2CCCC2)o1 | 5 | -5 | -1 | 3
CN1/C(=C\C=C2/SC(=S)N(CC(=O)O)C2=O)C(C)(C)c2ccccc21 | -91 | 133* | 773* | i | IDE inh confirm=26*;HEK293 tox=20
O=C(NCCN1CCOCC1)/C(=C/c1ccc(Cl)cc1)NC(=O)c1ccccc1 | 0 | 4 | 0 | -6
Cn1cc(C=O)c2cc(F)ccc21 | 3 | 0 | 4 | -17
COc1ccc(Cl)cc1NC(=O)Nc1ccc(C(=O)N2CCOCC2)cc1 | 1 | -2 | -5 | -3
O=c1c2ccccc2sn1-c1cc(S(=O)(=O)N2CCOCC2)ccc1N1CCOCC1 | -32 | 59* | 1 | -8 | IDE inh confirm=59*;HEK293 tox=17;IDE FP artifact=>55
Nc1c(C(=O)C2CC2)sc2nc(-c3cccs3)cc(C(F)(F)F)c12 | -4 | -3 | 46* | -36
CCN1C[C@@H]2[C@@H]3C(=O)N(C)C(=O)[C@@H]3[C@](Cc3ccccc3)(C1=O)N2C(=O)c1ccc(Cl)c(Cl)c1 | 1 | / | -6 | -2
O=C(Nc1cccc(C(F)(F)F)c1)c1csc(Cc2cccc(C(F)(F)F)c2)n1 | / | / | / | / | IDE FP artifact=>55
O=c1[nH]ncc2c3ccccc3n(Cc3ccc(F)cc3)c12 | 4 | 0 | -2 | 2
CCN(CC)c1ccc(/C=N/NC(=O)c2cccc(S(=O)(=O)N3CCOCC3)c2)c(O)c1 | -27 | 22* | -1 | 0 | IDE inh confirm=37*;HEK293 tox=85*
COc1ccc(CCC(=O)OCC(=O)NCc2ccccc2)cc1 | 1 | -1 | -4 | -4
Cc1nc(CC(=O)N/N=C/c2ccc(OCC(=O)O)cc2)cs1 | -1 | 2 | 2 | -2
CC1=Nc2ccccc2/C1=C\c1nc(-c2ccccc2)oc1O | -1 | 3 | 7 | -30
CN1C(=O)c2ccc(C(=O)Nc3ccc4c(c3)OCO4)cc2C1=O | 1 | 0 | 2 | 1
COc1ccccc1C(=O)NC(=O)COC(=O)CN1C(=O)NC2(CCCCC2C)C1=O (configuration not stated) | 2 | -7 | 0 | -10
CCC(=O)N(Cc1cc2cc(OC)ccc2[nH]c1=O)c1ccc(C)cc1 | 6 | -5 | -12 | -2
COc1cc(/C=C2/SC(=S)N(Cc3ccccc3)C2=O)ccc1O | -117 | 115* | 7 | -26 | IDE inh confirm=139*;HEK293 tox=20
CCN1C(=O)/C(=C/C=C2/Sc3ccccc3N2CCO)SC1=S | -17 | 20* | -2 | -3 | IDE inh confirm=19*;HEK293 tox=20
O=S(=O)([N-]c1nc2ccccc2nc1-[n+]1ccccc1)c1ccccc1 | 2 | 1 | 5 | 5
O=c1[nH]ncc2c3ccccc3n(Cc3cccc(Cl)c3)c12 | -5 | -9 | 56* | -54
SMILES | IDE cell activ | IDE inh | RTF Ca sens act | Cardiac RTF inh | others
Cc1ccc2c(c1)CCCN2CC(=O)N(C)c1c(N)n(Cc2ccccc2)c(=O)[nH]c1=O | -1 | -2 | 38* | -55
COc1ccc2cc(C(=O)N/N=C/c3sc4ccccc4c3O)ccc2c1 | -25 | 14 | 109* | -135
COc1cc2ccccc2cc1C(=O)Nc1ccc(C)cn1 | -3 | 0 | -3 | -1
Cc1sc2nc(C)n(/N=C/c3ccccc3)c(=O)c2c1C | -11 | 16* | 2 | -7 | IDE inh confirm=10;HEK293 tox=13
COc1ccc(OC)c2c1C(=O)C(Cl)=C(Cl)C2=O | -102 | 22* | 0 | -13 | IDE inh confirm=18*;HEK293 tox=125*
Cc1ccc(Nc2ncnc(Cl)c2N)cc1 | 3 | / | -3 | -7
COCc1cc(C)nc2sc(C(=O)Nc3ccccc3F)c(N)c12 | 1 | -3 | 1 | -11
O=C1/C(=C\c2cc([N+](=O)[O-])ccc2O)SC(=S)N1Cc1ccc(Cl)cc1 | -57 | 40* | 135* | -183 | IDE inh confirm=130*;HEK293 tox=15
COc1cc(/C=C2/SC(=Nc3ccc(O)cc3)NC2=O)ccc1O | -41 | 35* | 0 | -8 | IDE inh confirm=60*;HEK293 tox=59*
Clc1cccc(-c2nnc(SCc3nc4ccccc4[nH]3)n2Cc2ccco2)c1 | -39 | 71* | 0 | -8 | IDE inh confirm=50*;HEK293 tox=12;IDE FP artifact=>55
NC(=O)c1sc2nc3c(c(-c4ccco4)c2c1N)CCCC3 | 2 | 3 | 3 | -7
O=C(Nc1ccc2c(c1)CCC2)C1CCCN(c2ncccn2)C1 (configuration not stated) | 0 | 4 | -1 | -9
Cc1cccc(N2CCN(C(=O)c3ccc4nc[nH]c4c3)CC2)c1C | -3 | 8 | 4 | -7
CCOC(=O)Cc1csc(-n2sc3ccccc3c2=O)n1 | -25 | 17* | -8 | -8 | IDE inh confirm=13;HEK293 tox=28*
CCCCCCc1cc2cc(S(=O)(=O)c3ccc(Cl)cc3)c(=O)oc2cc1O | -2 | 9 | 5 | -5
O=C(CNC(=O)c1sc2ccccc2c1Cl)NCc1cccnc1 | -16 | 19* | 1 | -6 | IDE inh confirm=7;HEK293 tox=9
N#C/C(=C/c1ccc(O)c(O)c1)C(=O)NCc1ccc(Cl)cc1 | -32 | 24* | 7 | 0 | IDE inh confirm=33*;HEK293 tox=9
Cn1c(SCC(=O)Nc2ccc3nc(SCC(=O)N4CCCC4)sc3c2)nnc1-c1ccccc1 | / | 21* | / | / | IDE inh confirm=14;HEK293 tox=10
COC1(OC)N=C(N)C2(C#N)C(c3cccc(Oc4ccccc4)c3)C12C#N (configuration not stated) | -4 | 4 | -3 | 3
C=C(C)Cn1c(N2CCN(c3ccc(OC)cc3)CC2)nc2c1c(=O)n(C)c(=O)n2C | -6 | -1 | 2 | -2
O=C(N/N=C/c1ccc(O)cc1O)c1ccc(CN2C(=O)c3cccc4cccc2c34)cc1 | -27 | 26* | 3 | -7 | IDE inh confirm=10;HEK293 tox=98*
